Source: PubChem BioAssay (Paczesny and Yang Labs, IUPUI and University of Michigan)
ST2 IL33 inh = blocks human ST2 binding to IL-33. AID 1259354. Q01638. AlphaLISA ST2-Fc/biotin-IL-33 interaction, 1 h. inhibition, % for hits at 17 µM. hit rate 2.3% among 78,000; in the data active means inhibition above about 30%
Target sequence (Q01638 whole entry, looked up): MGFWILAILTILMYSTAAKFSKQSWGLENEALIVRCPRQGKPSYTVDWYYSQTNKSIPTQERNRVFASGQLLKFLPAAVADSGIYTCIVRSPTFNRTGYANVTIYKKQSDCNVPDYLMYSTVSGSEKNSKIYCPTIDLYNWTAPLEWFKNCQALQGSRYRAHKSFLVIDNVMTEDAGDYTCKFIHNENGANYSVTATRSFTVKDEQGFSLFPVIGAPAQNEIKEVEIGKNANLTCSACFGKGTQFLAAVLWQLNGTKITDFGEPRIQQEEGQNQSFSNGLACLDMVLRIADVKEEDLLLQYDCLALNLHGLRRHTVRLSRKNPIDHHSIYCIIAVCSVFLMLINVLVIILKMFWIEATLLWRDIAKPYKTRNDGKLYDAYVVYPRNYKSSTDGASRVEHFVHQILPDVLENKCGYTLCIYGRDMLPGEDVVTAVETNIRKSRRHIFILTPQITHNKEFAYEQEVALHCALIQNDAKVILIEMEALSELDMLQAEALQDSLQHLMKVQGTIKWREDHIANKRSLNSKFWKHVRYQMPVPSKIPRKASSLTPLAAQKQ
Of the large screens only hits and unclear results are named; the others gave an inactive call. Many of the other results were omitted from the sample, so hits are more common in it than they were.

O=C(c1cccc(Br)c1)N1CCN=C1SCc1cccnc1	none
COc1cc(/C=C2\C=C(c3ccc(Cl)cc3)OC2=O)cc(Br)c1OC	none
Cn1c(=O)cc(SCC(=O)NCCCN2CCc3ccccc3C2)c2ccccc21	none
Cc1cnc(C)c(N2CCN(Cc3ccc(C#CC(C)(C)O)s3)CC2)n1	none
COC(=O)[C@@H]1Cc2ncn(Cc3ccc(OC)cc3)c2CN1Cc1cccc(C#N)c1	ST2 IL33 inh 41.0%
CCOc1ccc(N2CN=c3s/c(=C/c4cccs4)c(=O)n3C2)cc1	none
CC(C)n1cnnc1CCNC(=O)CC1CCc2ccccc21 (configuration not stated)	none
CCc1ccc(NC(=O)c2noc3c2CC(C(C)(C)C)CC3)cc1 (configuration not stated)	ST2 IL33 inh 53%
CCc1ccc(S(=O)(=O)N(CC)CC)cc1	none
O=C(O)c1ccc(O)c(C=Nc2ccc(Br)cc2)c1	none
Cc1c(CC(Cl)(Cl)Cl)c2c(n1-c1ccc([N+](=O)[O-])cc1)CCCC2=O	ST2 IL33 inh 41%
CCOc1cccc(S(=O)(=O)N=C2C=C(C(C)(C)C)C(=O)C(C(C)(C)C)=C2)c1	none
Cc1ccc(N2C(=O)C3CC=CC(C)C3C2=O)cc1C (configuration not stated)	none
COc1ccc(CCNS(=O)(=O)c2ccc(C(=O)N3CCCC3)s2)cc1OC	none
CCOCCCNCc1ccc(OCC)c(OC)c1	none
Nc1c(C(=O)Nc2ccccc2)sc2nc3c(cc12)CCCCC3	none
O=C1c2ccccc2C(=O)[C@H]2C3c4ccccc4C(c4ccccc43)[C@@H]12	ST2 IL33 inh 32%
O=[N+]([O-])c1cccc(S(=O)(=O)Nc2cccc(F)c2)c1	none
Cc1cc2ncn(C(=O)c3cccs3)c2cc1C	none
CC1=C[C@@H](CNC(=O)c2ccc(C#N)cc2)[C@H](C(C)C)C[C@H]1CC(=O)NCCN(C)C	ST2 IL33 inh 31%
CN(CCc1ccccn1)[C@H]1[C@@H]2OC[C@@H](O2)[C@@H](NC(=O)Nc2ccccc2)[C@@H]1O	none
CCSC1=N/C(=C\c2cc3c(cc2Cl)OCO3)C(=O)S1	none
Cc1ccc(S(=O)(=O)N2CCc3ccccc32)cc1[N+](=O)[O-]	ST2 IL33 inh 36%
CC(=O)Oc1ccc(N2C(=O)C3C4c5ccccc5C(C)(c5ccccc54)C3C2=O)cc1 (configuration not stated)	none
COCCC(=O)Nc1cc(C(=O)N2CCOc3ccccc3C2)cc2nc(-c3ccccc3)n(C)c12	none
CN(Cc1cc(C(C)(C)C)n[nH]1)C(=O)c1cn2c3c(cccc3c1=O)CC2	none
O=C(Nc1ccc(F)cc1F)c1noc2c1CCCC2	none
C[C@@H]1CN(Cc2nc(Cc3ccccc3Cl)no2)C[C@H](C)O1	none
COC(=O)C1=C(NC(=O)c2ccc(Cc3ccccc3)cc2)CCS1	ST2 IL33 inh 31.0%
CCOc1ccc(S(=O)(=O)N=C2C=C(Nc3ccccc3)C(=O)c3ccccc32)cc1	ST2 IL33 inh 87%
CC(C)=CCC/C(C)=C/CC/C(C)=C/Cc1c(O)c(Cl)c(C)c(C=O)c1O	none
N#C/C(=C\c1ccccc1[N+](=O)[O-])c1nc(-c2ccc(Cl)cc2)cs1	ST2 IL33 inh 31%
O=C(c1cccc(S(=O)(=O)N2CCN(c3ccccc3)CC2)c1)N1CCCc2ccccc21	none
Cc1cccn2c(=O)c3cc(C(=O)NCCc4ccccc4)c(=N)n(CCOCCO)c3nc12	none
CC(C)Cc1ccc(S(=O)(=O)Nc2ccccc2)cc1	none
O=C(CC1Sc2ccc(C(F)(F)F)cc2NC1=O)Nc1ccc(Cl)cc1 (configuration not stated)	none
COc1ccc2nc(SC(=O)c3ccccc3)nc(C)c2c1	ST2 IL33 inh 43%
Cn1c2c(c(=O)[nH]c1=O)C(c1ccc([N+](=O)[O-])o1)C1=C(N2)c2ccccc2C1=O (configuration not stated)	none
Cc1cc(Oc2ccccc2F)c(F)cc1[N+](=O)[O-]	ST2 IL33 inh 31%
COc1cc(OC)c(C2SCCN2S(=O)(=O)c2cccc(C)c2)cc1OC (configuration not stated)	none
Nc1ccnn1-c1ccccc1	none
COc1ccc(NS(=O)(=O)c2ccc3c(c2)CCC(=O)N3)cc1Cl	none
Cc1ccc(C2(O)CCN(c3nc(-c4cccc(C)c4)ccc3C(=O)O)CC2)nc1	none
CCOc1ccc2nc(N3CCC(C(=O)NCc4ccccc4OC)CC3)nc(C)c2c1	none
O=[N+]([O-])c1ccc(Nc2nc(N3CCOCC3)nc(N3CCOCC3)n2)cc1	none
Cc1ccc(NC(=O)COc2ccc(Cl)cc2)c([N+](=O)[O-])c1	none
O=C1C2C3c4ccccc4C(c4ccccc43)C2C(=O)N1c1ccc2c(c1)OCO2 (configuration not stated)	none
CC(=O)N1CCN(c2ncccc2CNC(=O)c2ccc(C)s2)CC1	none
COc1ccc(-n2nc3c(c2NC(=O)c2ccc(OC)c(OC)c2)CS(=O)C3)cc1 (configuration not stated)	none
c1ccc2c(CN3CCCCC3CCn3ccnc3)ccnc2c1 (configuration not stated)	none
O=C1C=C(c2cccs2)C[C@H](c2ccccc2)[C@H]1n1nnc([N+](=O)[O-])n1	ST2 IL33 inh 41%
CC1(C)CC(=O)C2=C(C1)Nc1cc(C(=O)c3ccccc3)ccc1NC2c1cccs1 (configuration not stated)	none
O=C(Nc1ccccc1C(=O)O)c1ccc2c(c1)C(=O)N(c1ccccn1)C2=O	none
